Records with an inconclusive call do not appear. The source made the active and inactive calls. How the source made its calls, unless noted: active means hit-call score of the fitted dose curve at least 0.9, where 1 is the maximum; inactive means score below 0.9.
Key:
[1] = CCTE_Shafer_MEA_acute_firing_rate_mean: CCTE's Neural Acute Assay for Mean Firing Rate, Shafer Lab (AID 2284009);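 further: analyzed for loss of signal so actives lower firing rate relative to DMSO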
Procedure, shortened: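 Spontaneous spiking of primary rat cortical networks, DIV 13/15, 37 C. Compound 0.03-40 uM, n ≥3 wells; 40 min baseline vs 40 min treated. Endpoint fitted in loss-of-signal direction against DMSO.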

[2] = CCTE_Harrill_HTTr_Viability_MCF7: CCTE's 6-hour Cell Viability Assessment for the High-Throughput Transcriptomics (HTTr) Platform, in MCF-7 cells cultured in DMEM + 10% fetal bovine serum, Harrill Lab (AID 2284010)
Procedure, shortened: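 Propidium iodide exclusion, imaged by high-content analysis, gauged viability after a six-hour exposure across eight concentrations. Cells were MCF-7 grown in DMEM with 10% fetal bovine serum; fits run in both directions against DMSO.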

[3] = CCTE_Harrill_HTTr_Apoptosis_MCF7: CCTE's 6-hour Apoptosis Assessment for the High-Throughput Transcriptomics (HTTr) Platform, in MCF-7 cells cultured in DMEM + 10% fetal bovine serum, Harrill Lab (AID 2284011)
Procedure, shortened: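 Cells are dosed with test chemicals at eight concentrations and imaged 6 hours later for caspase-3/7 activity using a green fluorogenic detection reagent. Activity is fitted in both directions against DMSO controls.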

[4] = CCTE_Harrill_HTTr_CellCount_MCF7: CCTE's Cell Proliferation Assessment for the High-Throughput Transcriptomics (HTTr) Platform, Harrill Lab (AID 2284012; active means hit-call score of the fitted dose curve at least 0.9, where 1 is the maximum;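 further: cells exposed to compound for six hours; intended direction is loss of nuclei count meaning fewer cells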)
Procedure, shortened: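 Cell count from high-content imaging of Hoechst-labeled nuclei serves as viability/growth readout. Chemicals were applied to MCF-7 cells in eight concentrations for six hours, with fitting in both directions relative to DMSO.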

[5] = CCTE_Shafer_MEA_acute_burst_number: CCTE's Neural Acute Assay for Single-Electrode Bursts, Shafer Lab (AID 2284013)
Procedure, shortened: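 Burst totals were derived with adaptive spike detection (8x rms threshold) on filtered signals from rat cortical cultures; change relative to pre-treatment baseline after 40-min compound exposure (0.03-40 uM) was fitted in the negative direction against DMSO.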

[6] = CCTE_Shafer_MEA_acute_burst_duration_mean: CCTE's Neural Acute Assay for Mean Burst Duration, Shafer Lab (AID 2284014);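 further: hits are decreases in mean burst duration relative to DMSO controls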
Procedure, shortened: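 Acute exposure of mature rat cortical networks (DIV 13 or 15) grown on microelectrode arrays to 0.03-40 uM compound. Mean burst duration compared with the 40-min pre-dose baseline over a 40-min post-dose recording at 37 C.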

[7] = CCTE_Shafer_MEA_acute_per_burst_spike_number_mean: CCTE's Neural Acute Assay for Average Number of Spikes Per Burst, Shafer Lab (AID 2284015);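 further: hits are decreases in mean spikes per burst versus baseline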
Procedure, shortened: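 Read-out: percent change in mean spikes per burst, each well's post-exposure 40-min recording versus its own 40-min baseline. Rat cortical cultures, DIV 13 or 15, compounds 0.03-40 uM; DMSO is negative control, loss-of-signal fitting.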

[8] = CCTE_Shafer_MEA_acute_interburst_interval_mean: CCTE's Neural Acute Assay for Mean Interburst Interval, Shafer Lab (AID 2284016);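 further: percent change of mean interburst interval versus each well's own pre-dose baseline; curves fitted for decrease in interburst interval relative to DMSO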
Procedure, shortened: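 Rat cortical cultures, DIV 13/15; 20 min equilibration, 40 min baseline, compound 0.03-40 uM, 40 min re-recording, 37 C. Spikes detected at 8x rms noise (300-5000 Hz band-pass). Endpoint: % change in interburst interval, fitted in loss direction vs DMSO.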

[9] = CCTE_Shafer_MEA_acute_burst_percentage_mean: CCTE's Neural Acute Assay for Percentage of Spikes in a Burst, Shafer Lab (AID 2284017);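 on AC50: curve fitted for loss of signal so potency reflects decreased burst percentage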
Procedure, shortened: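 Rat cortical cultures, DIV 13/15, 37 C. Spikes detected at 8x rms noise (300-5000 Hz band-pass). Burst spikes/total spikes averaged across electrodes per well; % change post- vs pre-treatment (40 min each), loss-of-signal fit vs DMSO.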

[10] = CCTE_Shafer_MEA_acute_burst_percentage_std: CCTE's Neural Acute Assay for Standard Deviation of Burst Percentage, Shafer Lab (AID 2284018);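 further: fitted in the negative direction so actives lower burst percentage SD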
Procedure, shortened: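 Primary rat cortical neurons on 16-electrode MEA wells were recorded 40 min at baseline (DIV 13 or 15), then 40 min after compound (0.03-40 uM), at 37 C. Well value is SD across electrodes of spikes-in-bursts/total spikes; endpoint is percent change, DMSO-referenced.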

[11] = CCTE_Shafer_MEA_acute_per_network_burst_spike_number_mean: CCTE's Neural Acute Assay for Average Number of Spikes in a Network Burst, Shafer Lab (AID 2284019);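 on AC50: curve fitted for loss of signal so actives reduce spikes per network burst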
Procedure, shortened: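 Acute exposure of rat primary cortical networks (DIV 13/15) on MEAs; adaptive spike detection at 8x rms noise, 37 C. Percent change in spikes per network burst after 40 min with compound (0.03-40 uM), negative direction vs DMSO.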

[12] = CCTE_Shafer_MEA_acute_per_network_burst_spike_number_std: CCTE's Neural Acute Assay for Standard Deviation of Number of Spikes in a Network Burst, Shafer Lab (AID 2284020);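 further: fitted for decrease in spike-number SD versus DMSO so actives lower it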
Procedure, shortened: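 Acute MEA exposure, rat cortical neurons, 0.03-40 uM. Per-well % change versus own baseline; DMSO as negative control.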

[13] = CCTE_Shafer_MEA_acute_per_network_burst_electrodes_number_mean: CCTE's Neural Acute Assay for Mean Number of Electrodes in a Network Burst, Shafer Lab (AID 2284021);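 further: curves fitted for decreases only so hits reduce electrodes per burst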
Procedure, shortened: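 Cultures of rat cortex neurons were exposed on DIV 13 or 15 to compounds at 0.03-40 uM in at least three wells each. Activity over 40 min before and 40 min after exposure at 37 C gave the percent change in electrodes per network burst.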

[14] = CCTE_Shafer_MEA_acute_network_burst_percentage: CCTE's Neural Acute Assay for Percentage of Network Bursts, Shafer Lab (AID 2284022);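 further: curves fitted for loss so actives lower network burst percentage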
Procedure, shortened: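 Cortical neurons from rat were grown over microelectrode arrays and used on day 13 or 15 in vitro. Wells with at least 10 active electrodes received test chemical at 0.03-40 uM. Activity during 40 min of exposure was compared with the preceding 40-min baseline.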

[15] = CCTE_Shafer_MEA_acute_cross_correlation_area: CCTE's Neural Acute Assay for Area of Cross Correlation, Shafer Lab (AID 2284024);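 further: rat primary cortical neuron networks on 48-well MEA at DIV 13 or 15 with 40 min exposure; area under pooled inter-electrode spike cross-correlation near zero lag as percent change from own baseline; curves fitted for loss of cross-correlation area so actives lower synchrony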
Procedure, shortened: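 Acute exposure of mature rat cortical networks (day 13 or 15 post-plating) to 0.03-40 uM compound. Spontaneous spiking on MEA, 40 min pre- and post-dose at 37 C.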

[16] = CCTE_Shafer_MEA_acute_cross_correlation_HWHM: CCTE's Neural Acute Assay for Cross Correlation at Half Width at Half Maximum, Shafer Lab (AID 2284026);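 further: percent change per well from pre-dose baseline in spike cross-correlogram half width; hits are a decrease in cross-correlogram half width relative to DMSO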
Procedure, shortened: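 Primary cortex (rat), MEA, DIV 13/15; compound 0.03-40 uM; 40 min pre + 40 min post at 37 C; spike threshold 8x rms; wells need ≥10 active electrodes; endpoint = % change in cross-correlogram HWHM vs baseline, DMSO negative control.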

Measured: AC50

CN1CCCC1=O
inactive: [1] | [2] | [3] | [4] | [5] | [6] | [7] | [8] | [9] | [10] | [11] | [12] | [13] | [14] | [15] | [16]

Cc1ccc(C)c(O)c1C
active: [9] 32.4 µM | [10] 29.3 µM | [16] 33.9 µM
inactive: [1] | [2] | [3] | [4] | [5] | [6] | [7] | [8] | [11] | [12] | [13] | [14] | [15]

C=CCOC(=O)c1ccccc1C(=O)OCC=C
inactive: [1] | [2] | [3] | [4] | [5] | [6] | [7] | [8] | [11] | [12] | [13] | [14] | [15] | [16]
active: [9] 20 µM | [10] 20 µM

COc1ccc(S(=O)(=O)N2C(=O)[C@@](c3ccccc3OC)(N3C[C@H](O)C[C@H]3C(=O)N(C)C)c3cc(Cl)ccc32)c(OC)c1
inactive: [2] | [3] | [5] | [6] | [7] | [8] | [9] | [10] | [11] | [12] | [13] | [14] | [15] | [16]
active: [1] 31.8 µM

CC(C)(C)c1cc(O)c(C(C)(C)C)cc1O
inactive: [2] | [3] | [5] | [7] | [9] | [10] | [13] | [14]
active: [1] 25.9 µM | [6] 29.4 µM | [8] 31.4 µM | [11] 4.33 µM | [12] 30.7 µM | [16] 31.7 µM

Nc1nc(N)c2nc(CNc3ccc(C(=O)N[C@@H](CCC(=O)O)C(=O)O)cc3)cnc2n1
inactive: [1] | [5] | [6] | [7] | [8] | [9] | [10] | [11] | [12] | [13] | [14] | [15] | [16]

CCCCCCCCCCO
inactive: [1] | [2] | [4] | [5] | [6] | [7] | [8] | [10] | [11] | [12] | [13] | [14] | [15]
active: [9] 10.3 µM | [16] 20 µM

Nc1ccccc1N
inactive: [1] | [2] | [3] | [4] | [5] | [6] | [7] | [8] | [9] | [10] | [11] | [12] | [13] | [14] | [15] | [16]

Cc1ccc2ncccc2c1
inactive: [1] | [2] | [5] | [6] | [7] | [8] | [9] | [10] | [11] | [12] | [13] | [14] | [15] | [16]

Source: PubChem BioAssay (EPA / NIEHS)
